# From the supplement of paper PMC5499739
# The full ranking holds about 16,000 sequences; the median of “Z-score” is about -0.37, and the highest 2% start at about 3.2. The sample holds the highest values, similar sequences and a random draw of the others, so the mix is not that of the screen.
# Tested on: RBM10 RRM1-ZnF (GST-tagged construct)
# Assay: RNAcompete 7-mer binding Z-score; higher = stronger binding preference
# Experimental: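 RNAcompete: 20 pmol GST-tagged RBM10 RNA-binding constructs were incubated with a designed RNA pool of about 241,000 sequences up to 41 nt (1.5 nmol) on glutathione beads for 30 min at 4 °C and washed. Bound RNAs were identified by microarray hybridisation. Each RNA 7-mer is scored by a one-sided Z-score of its enrichment, computed over probes that contain the 7-mer within longer pool sequences.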
row,Sequence,RNAcompete 7-mer binding Z-score
1,GGGCGAC,1.81
2,UUGAGGA,1.14
3,CUGUUAA,-0.779
4,AUGUGGA,2.27
5,CUGGGCC,-0.0285
6,GUGGAGC,2.91
7,CUGGGGA,1.76
8,UUCAAAU,-0.607
9,GGUGUGG,4.32
10,AGAAAGG,4.58
11,AGUGGGU,3.49
12,UGUUCUC,-0.746
13,UGGGUAU,2.37
14,CGUGCUG,-0.149
15,AUACAUA,-0.269
16,UGGGAAU,2.53
17,UCGCAAU,-0.545
18,CGGUAGG,1.82
19,AGCGGAU,3.22
20,GAGAUGG,3.54
21,GCAAAAC,-0.0902
22,CAGCGCG,-0.324
23,UUUCGAA,-0.678
24,CAAUGUC,-0.75
25,UUGGUUG,0.917
26,UGCUUGA,-0.737

row,Sequence,RNAcompete 7-mer binding Z-score
1,CGGUGUG,1.72
2,UCGGGGA,1.6
3,UCUCUUG,-0.714
4,CCACUAC,-0.623
5,GGGAGGG,4.74
6,GGUCGGU,1.24
7,UGGUGGA,2.86
8,AGCGGGU,3.07
9,GAGCAUU,-0.353
10,UGUUUCU,-0.418
11,CCGUUCC,-0.967
12,UAGGGAC,1.79
13,CAUGGAA,1.1
14,UGUGGGU,3.46
15,GUUGAGG,3.36
16,AGGAACC,-0.139
17,GGGUGUG,3.76
18,GUUUCGA,-0.396
19,AGCAAUC,-0.435
20,GUCCAUA,-0.623
21,CGUGGGG,3.65
22,GAAACGU,-0.00246
23,GGGUUGG,4.64
24,CCGGGUA,0.625
25,UGGCGGA,1.83
26,UUGGGAU,2

row,Sequence,RNAcompete 7-mer binding Z-score
1,AUGGGAG,3.64
2,ACGAGGG,3.35
3,GCCAGUA,-0.288
4,GCACACU,-0.295
5,CACGGGA,1.5
6,AGGAUCC,-0.34
7,CUAAGAA,-0.331
8,AAGGAGA,3.37
9,AUUUAAG,-0.298
10,CGUUACU,-0.558
11,AAAAGGG,3.8
12,ACAGGGA,3
13,CGCGGCG,1.25
14,GGGGUUC,1.79
15,UUAUGAU,-0.353
16,UCGAAGC,-0.36
17,GGGAAGU,3
18,AGCGGAA,2.07
19,CAAAGGG,2.23
20,UAGGGUU,3.33
21,GGGGCGA,2.46
22,AAUAUGG,1.09
23,AUCUACA,-0.568
24,CAAUGAA,-0.496
25,UCGGGGU,2.07
26,CAUGGGA,1.95

row,Sequence,RNAcompete 7-mer binding Z-score
1,AGGUGUA,1.74
2,CAGCAAC,-0.539
3,CACAACA,-0.363
4,CUCGUGC,-0.789
5,GUGGGUC,2.36
6,GGUUAGC,1.12
7,GAGGAGA,1.69
8,GUAUGUG,1.07
9,GAGUGGC,1.53
10,GAGGGUC,1.44
11,GCAGGGC,1.35
12,GGUGCGG,2.92
13,ACGGGGA,3.04
14,AGUGCCG,-0.11
15,GUCGGAA,0.8
16,GGUAGGC,1.92
17,CGAAGGU,1.5
18,CACGCAA,-0.464
19,GUUUGGG,3.59
20,GCGAGGA,1.93
21,AUCGGGU,1.7
22,GGACAGG,3.3
23,CGGGAAG,2.18
24,UGUGGGA,2.87
25,GCUGGGG,2.64
26,GAAGACG,1.09

row,Sequence,RNAcompete 7-mer binding Z-score
1,AGGAAUA,0.881
2,UGUACAU,-0.422
3,CCACUCU,-0.711
4,GGAGAGA,1.46
5,AUACAGU,-0.00571
6,AGGUUCA,-0.0285
7,GGGAACG,3.67
8,UUCGUAA,-0.802
9,GGAUUGG,3.79
10,CACCGCG,0.069
11,UGGAGGG,4.07
12,CGGAUGU,1.04
13,GGGGUAG,4.61
14,CUGGUGG,1.64
15,CUACAGA,-0.636
16,GACGAAC,-0.181
17,UAAAGGG,2.85
18,CCUUAUA,-0.87
19,AGAUAUC,-0.688
20,CCUGCGG,0.27
21,AAAGGGG,4.5
22,ACCAGGA,0.823
23,GAGCGAC,0.192
24,CCCCCAU,-0.448
25,CGAAGGG,2.43
26,UGUGCCA,-0.542

row,Sequence,RNAcompete 7-mer binding Z-score
1,AAGGUAU,2.13
2,ACGUGGG,2.43
3,CGGGGGA,3.17
4,AGUAUUC,-0.493
5,UCGUCAA,-0.594
6,CAUAAGG,0.335
7,GAUUGGG,3.62
8,GGGCGAA,2.22
9,GGAGGUA,3.28
10,GGGCGGA,2.86
11,GAAAGUU,0.225
12,CAGGAAA,0.94
13,UGGAUGC,1.17
14,AUUCCUA,-0.756
15,AGGGGCA,2.47
16,CCACGUA,-0.578
17,GAGGAUA,2.15
18,AAUUAUA,-0.464
19,UGGUUGA,2.02
20,GCAUUUG,-0.477
21,UGGGUAG,3.5
22,UGUGGAG,2.62
23,UUGGGAC,1.58
24,UGGUGUA,1.52
25,CGGGUCU,0.339
26,UGCGGGA,1.87

row,Sequence,RNAcompete 7-mer binding Z-score
1,AGUCACG,0.0138
2,ACUGCUG,-0.675
3,AGAGCGG,1.43
4,UAAGGGA,3.27
5,UGCCGAC,-0.652
6,AAUCGAA,-0.181
7,ACCAGCC,-0.672
8,UGAGGGA,4.02
9,AGAAUGG,3.27
10,CAGGUUG,2.04
11,UACCCAG,-0.659
12,UGAAGGC,1
13,AGGGGGU,3.09
14,GGUGGGU,3.78
15,CAAUGGA,1.1
16,CGAAGCU,-0.691
17,GUCGCUA,-0.243
18,AAUGGGA,4.35
19,CCAGGGG,1.46
20,AACGACU,-0.457
21,ACAUGGA,1.7
22,GGGGUGG,4.71
23,GUACCAG,-0.035
24,AGGGGGA,2.47
25,GGUGGUG,3.56
26,UUGGUGU,1.51

row,Sequence,RNAcompete 7-mer binding Z-score
1,AUGAGGG,3.84
2,ACUUGCU,-0.74
3,UCACUUA,-0.724
4,CAAGGAU,1.36
5,UGACUCC,-0.652
6,UUGGGUA,2.33
7,AAGUGGU,1.82
8,CCCUUAU,-0.831
9,GCAAGGU,1.94
10,AGAUGGU,1.71
11,CGACCGA,-0.519
12,AACCGGC,-0.6
13,GGGUAGG,4.65
14,GAAGGGC,2.98
15,AGAUGAU,0.287
16,AAUGGUA,2.63
17,ACCGUUC,-0.948
18,GGGGGUA,3.99
19,CCCUUGC,-0.694
20,AAGGAUG,4.14
21,GCUGAAG,0.699
22,GGGGCGG,2.7
23,GUAAGGC,1.67
24,UGGGCCU,0.335
25,AUCACAU,-0.457
26,CCCUUCA,-0.776

row,Sequence,RNAcompete 7-mer binding Z-score
1,CAAGGAG,2.17
2,AGGGGGC,1.83
3,CGUAUUU,-0.769
4,GCCGCGA,-0.422
5,CCCUGUG,-0.327
6,GCGCCCC,-0.0934
7,UGGGAUU,1.9
8,GAAGUGC,0.29
9,CUGCGGA,0.199
10,GUAGAUG,1.93
11,UGGUGAA,1.71
12,CACAUGU,-0.448
13,GGGGGCU,2.22
14,UAAGGAG,1.97
15,CAGAGGU,1.25
16,UACGUGU,-0.318
17,CAGGGUA,2.99
18,CGGAGAA,1.36
19,UGGUGGG,4.74
20,AUGGCAU,0.514
21,AAGGGUU,4.07
22,ACGGGUU,2.65
23,AUGGAAA,2.57
24,GCGGUGA,1.2
25,CGUAGGU,0.949
26,AGUGUCC,-0.604

row,Sequence,RNAcompete 7-mer binding Z-score
1,UGUAAAG,0.173
2,GAAGGUA,3.84
3,UCCGAUG,-0.464
4,UAAUGGA,1.93
5,GGCUUAG,0.527
6,AACGGAC,0.413
7,AAUAGGU,1.37
8,AUGGUAG,2.74
9,UCGGUGU,0.524
10,UAAGGGC,1.49
11,UGUGGAA,2
12,GGAUAGA,2.61
13,CGGUUGG,2.56
14,UGUAGGU,1.75
15,UCCUUGC,-0.733
16,ACGGGUC,1.19
17,GCGGGAG,2.86
18,AGCGGGA,3.31
19,UGGAUGA,2.17
20,GGAGGGA,4.01
21,UCAGUAA,-0.461
22,GGGUAUG,4.08
23,UGAAGAA,0.228
24,GUAGACC,0.00729
25,UGAAUGG,2.5
26,GUGGUGC,1.76

row,Sequence,RNAcompete 7-mer binding Z-score
1,UGUACAC,-0.24
2,UGGUGGU,2.8
3,GCACCCU,-0.496
4,ACUUAGU,-0.435
5,ACUCUCG,-0.785
6,UAGGAAA,1.47
7,UCAGCGG,0.309
8,UGGUGUG,2.77
9,AUAUCCU,-0.789
10,AUGGGCU,1.6
11,GCAUUCU,-0.785
12,UGGCGGG,3.47
13,GGAUGGA,4.23
14,UAGCGGA,1.13
15,UUAGGGA,2.03
16,CGUAAAG,-0.116
17,GGGAUUC,1.12
18,AGGGUUA,3.55
19,CGGGAGG,3.02
20,GGGGAGC,2.29
21,AAUAGGG,3.28
22,AGGUAGC,0.803
23,GAAGGGA,4.52
24,AAGAAGG,3.54
25,GAGGGCU,1.3
26,GUUAGGG,3.73

row,Sequence,RNAcompete 7-mer binding Z-score
1,AAGGAAA,3.36
2,CUAGGAG,0.608
3,GGUAGCG,1.67
4,AGCCUUU,-1
5,AGAAGGU,3.26
6,AAGGUGU,2.55
7,AAACCAG,-0.324
8,CGGUGAA,0.595
9,GGGGAUA,3.45
10,GUGUUAA,-0.0447
11,CGAAGGA,1.62
12,AUUGGUG,2.27
13,GUGUGGG,3.93
14,GGGGUAA,4.14
15,AUGGUGC,1.03
16,ACGGGGG,3.27
17,GAACGGG,4.25
18,CUGGGAU,1.11
19,GUCUCAU,-0.642
20,UGGGGAU,3.57
21,AGGGAGU,2.96
22,AAGGAAU,2.28
23,AUUAAGG,1.2
24,GAACCAG,-0.0934
25,GUGCUAA,0.153
26,GUCAGCU,-0.425

row,Sequence,RNAcompete 7-mer binding Z-score
1,GGAGAAG,3.36
2,AGGGAUU,2.3
3,UAAGGAA,1.64
4,UAAGGCA,0.888
5,CAGCGGG,2.5
6,ACAGGGC,1.84
7,CAGUGAG,0.706
8,CGGAAAA,0.654
9,GGUGGAU,2.75
10,GAGUUAA,0.29
11,GAUGGGC,2.15
12,CUGUUCU,-0.847
13,GCGGGUG,3.17
14,CCACUGG,-0.152
15,GAGGGGU,3.59
16,UGGUAGG,2.98
17,GAAUGGA,4.02
18,GUGGGGU,4.71
19,GACCCCU,-0.704
20,UCGUACU,-0.539
21,UGAGGGU,3.48
22,AAGAAGA,1.11
23,CGGUAAA,0.29
24,GAUAAGG,3.91
25,GGGGUUU,3.16
26,CGUGAUC,-0.704

row,Sequence,RNAcompete 7-mer binding Z-score
1,CUGGAUC,-0.311
2,GCGGGGG,3.94
3,AGGGUAG,3.72
4,AUGGGGG,4.12
5,CGCGCCA,-0.337
6,UGGGAAA,2.58
7,AAAGGUU,3.12
8,GGUAAAG,3.32
9,AGGAGUG,2.91
10,GCAUACU,-0.694
11,GGGCAUA,1.66
12,GGGUUAC,2.16
13,AUGUGGC,0.586
14,AUGGUGA,2.6
15,GAGCGAG,3.42
16,CGACAAC,-0.542
17,UGCUGUG,-0.119
18,GGGUAAA,3.98
19,UGGCGUA,0.316
20,GGGUGGA,4.53
21,GAGGAAU,1.58
22,AAGGGAC,3.18
23,CGAUUGG,0.949
24,AAGGUUG,3.49
25,AAAGUCC,-0.561
26,AGCUCUA,-0.629

row,Sequence,RNAcompete 7-mer binding Z-score
1,GAGGGGC,2.44
2,GAACGGU,1.64
3,GGGGGUC,2.18
4,GCGGGGU,3.75
5,GAUAUGC,-0.0577
6,GCUUGUC,-0.665
7,CAAGGAA,1.48
8,GUAAGGG,3.85
9,UUUUCUU,-0.772
10,AUGGGGA,4.27
11,CAUCAAG,-0.47
12,AACGGGU,3.03
13,GACUAUA,-0.542
